The whole screen tested about 48,000 compounds, of which about 13,000 (27%) showed an effect of 50% or more. This is one part of the list.

The subject of the test is Wolbachia pipientis. Kind of test: Anti-Wolbachia Cell-Based Screen. The format is functional. Details: scale not given: in the data most compounds retested in dose-response had high values. The following applies: 5 µM.
As to `CNC(=O)COC(=O)c1cccc(-n2ccc(C(F)(F)F)n2)c1`, the “Percent Effect” value was found to be -11.26%.
For the molecule `CC(C(=O)O)N1CCc2onc(-c3ccc(F)c(F)c3)c2C1` (stereo not given), the “Percent Effect” value came out at -3.454%.
As for `O=C(NC1CCS(=O)(=O)C1)c1ccc(-c2ccc(F)cc2)s1` (stereo not given), the “Percent Effect” value is on record as 1.727%.
As for `CN(C)c1cnn(CC(=O)N2CCN(Cc3cccs3)CC2)c(=O)c1`, the “Percent Effect” value is 2.186%.
`COCCOc1ccccc1NC(C)C(=O)NC(=O)NC(C)(C)C` (stereo not given): the “Percent Effect” value is 2.141%.
As for `O=c1cc(Cn2cncn2)nc2n1CCCN(Cc1ccco1)C2`, the figure is -4.032%; as for `CC(C)C(=O)N1CCC2(CC1)[C@@H]1CN(C(=O)N(C)C)C[C@@H]1C(=O)N2C`, 11.68%; as for `CC(C)CN1C[C@@H]2C(=O)N(C)C3(CCN(C(=O)C(C)C)CC3)[C@@H]2C1.O=C(O)C(F)(F)F`, 15.99%.
The same measure for `CN(C)C(=O)N1CC(C(=O)NCC2CC2)C2(CCOCC2)C1` (stereo not given): 105.7%; for `CC(=O)NCc1cccc(-n2ccnc2-c2cccc(C(=O)O)c2)c1`: -20.57%.
In the case of `Cc1nc(C)n(CC2CCCN(CCC(=O)NC3CCCC3)C2)n1` (stereo not given), the “Percent Effect” value is reported as 114.2%.
Take `COc1ccc(C2=CCN(C(=O)C3CC(=O)N(C4CC4)C3)CC2)cc1` (stereo not given): the “Percent Effect” value amounted to -2.251%.
As for `CC(C)c1ncc(CN2C[C@@H](CN3CCC(CO)CC3)[C@@H](CO)C2)cn1`, the figure is 1.413%; as for `C1CC(c2noc(C3CC3)n2)CN(Cc2noc(C3CC3)n2)C1` (stereo not given), 0.1706%.
On to `Cl.Cn1nc(C2CCN(C(=O)Cc3ccsc3)CC2)c2cccnc21`, for which the “Percent Effect” value came out at 115.7%.
As for `CC1(C)Cc2cc(-c3cncn3CCNC3CCS(=O)(=O)C3)ccc2O1.Cl` (stereo not given), the figure is 102.8%; as for `Fc1cccc(N2CCCC3(CN(Cc4nccs4)CCO3)C2)c1.O=C(O)C(F)(F)F.O=C(O)C(F)(F)F` (stereo not given), -19.19%; as for `CN(C)C(=O)N1CCN(C(=O)C(c2ccccc2F)N(C)C)CC1` (stereo not given), 0.4283%.
`O=C(Nc1ccccc1Cn1cncn1)C1CCN(C2CCCCC2)C1` (stereo not given): the “Percent Effect” value was -3.545%.
Turning to `CCC(CC)CN1CCC(n2cc(C3CCCC3)nn2)CC1`, the “Percent Effect” value is on record as 4.235%.
As for `Cn1ncc2c1NC(=O)CC2c1ccc(O)cc1` (stereo not given), the figure is 38.62%.
`O=C(CCn1ccc(=O)[nH]c1=O)N1CCC(Oc2ccccn2)CC1`: the “Percent Effect” value is on record as 4.456%.
Consider `COCc1cc(N2CCOCC2)n2nccc2n1`, for which the “Percent Effect” value is given as 9.055%.
As to `Cn1ncc2c(N[C@H]3CCCC[C@@H]3O)nc(C(C)(C)C)nc21`, the “Percent Effect” value is reported as 2.356%.
For `CCOC(=O)N1C[C@H]2CC[C@@H]1CN(Cc1ccccc1)C2`, the “Percent Effect” value is recorded as -18.44%.
For `CN(C)C(=O)Cc1ccc(NC(=O)NC2CCCCC2)cc1`, the “Percent Effect” value was 10.45%.
The same measure for `Cl.NC(c1ccc(Cl)cc1)c1cccs1` (stereo not given): -4.089%; for `c1cnnc(N2CCCC2CNCc2cc[nH]n2)c1` (stereo not given): 6.061%; for `CC(Nc1ncnc2c1CCNC2)c1ccc2c(c1)CCCC2` (stereo not given): -81.25%.
As for `CS(=O)(=O)N1CCN2C(=O)N(C3CCOCC3)C[C@H]2C1`, the figure is -10.83%; as for `c1ccc2c(c1)CC(n1ccnc1-c1cc3n(n1)CCCNC3)CO2` (stereo not given), 3.87%; as for `Cc1csc(CNC(=O)N(C)Cc2ccc([S+](C)[O-])cc2)n1` (stereo not given), -10.57%.
Turning to `CCc1cnc(CN(C)C(=O)Nc2cnc3c(c2)c(C)nn3C)s1`, the “Percent Effect” value amounted to -8.075%.
As for `Cn1ncc2c(N3CCN(CCO)CC3)nc(C3CCCC3)nc21`, the figure is 1.132%; as for `Cc1ccc(CN(Cc2ccccn2)C(=O)C2CCCCCN2C)s1` (stereo not given), -49.91%; as for `COc1ccc(CN(C(=O)C2CCOCC2)c2ccncc2)cc1`, -12.74%.
`Cc1ccc(CNC(=O)c2c[nH]nc2NC(=O)C2CCC2)cc1`: the “Percent Effect” value is recorded as 4.147%.
On to `COCCN1CCC(CN(CC2CCCO2)C(=O)Cn2cccn2)CC1` (stereo not given), for which the “Percent Effect” value turned out to be 105.2%.
As for `c1cc(C2CCN(c3cnccn3)CC2)ncn1`, the “Percent Effect” value is recorded as 111.8%.
`CCN1CCN2CCCN(S(=O)(=O)c3ccc(C)cc3C)C2C1=O` (stereo not given): the “Percent Effect” value is 0.9872%.
`CCn1cnnc1CNC(=O)N1CCC(Cc2cccnc2)CC1`: the “Percent Effect” value was 3.678%.
Consider `CN(Cc1cnn(C)c1)S(=O)(=O)N1CCc2ccccc2C1`, for which the “Percent Effect” value is reported as 11.11%.
Turning to `CCOc1ccnc(N2CCN(C(=O)CCc3ccsc3)CC2)n1`, the “Percent Effect” value is given as 8.96%.
On to `CNC(=O)C1CCN(c2nccc(CCC(F)(F)F)n2)C1` (stereo not given), for which the “Percent Effect” value is -10.68%.
`O=C(c1ccc(F)c(F)c1)N1CCCSCC1CN1CCCC1` (stereo not given): the “Percent Effect” value is 1.047%.
`O=C(c1ccncc1)N1CCN(C(=O)c2coc3ccccc23)CC1`: the “Percent Effect” value is recorded as -6.895%.
As for `O=C(c1coc(COc2ccccc2F)n1)N1CCCO1`, the “Percent Effect” value is 104.9%.
On to `Cc1nccn1-c1cc(CNC(=O)CCC2CCCO2)ccn1` (stereo not given), for which the “Percent Effect” value is 10.65%.
Regarding `COc1cc(CN2CCN(c3cccc(OC)c3)C(=O)C2)cc(OC)c1`, the “Percent Effect” value was -15.09%.
As for `Cc1nsc(N2CCN(C(=O)Nc3cccc(F)c3)CC2)n1`, the figure is -8.293%; as for `O=C(CNC(=O)c1ccoc1)NCCOc1ccc2c(c1)CCC2`, 14.09%.
The same measure for `Cn1ccnc1-c1cn(CCCc2csc(N)n2)nn1`: 106.8%; for `O=C(Cn1ccc2c(Cl)cccc21)Nc1nc[nH]n1`: 213.7%; for `CN1CCO[C@@H]2CN(C(=O)c3ccc4[nH]ccc4c3)CC[C@@H]2C1.O=C(O)C(F)(F)F`: -13.85%.
Regarding `CC(C)N1CCC(O)(CNC(=O)CC2OCCc3ccccc32)CC1` (stereo not given), the “Percent Effect” value was determined as -11.76%.
For `O=C1CN(c2ccc(CNC(=O)c3ccc[nH]3)cc2F)CCN1`, the “Percent Effect” value is 1.628%.
Take `CC(C)CNC(=O)[C@H]1CCS(=O)(=O)[C@@H]2CN(CC(C)C)C[C@H]12.O=C(O)C(F)(F)F`: the “Percent Effect” value worked out at 102.6%.
`Cc1nc(CN2CCCN(Cc3nc4c(F)cccc4[nH]3)CC2)no1`: the “Percent Effect” value is given as 93.2%.
For the molecule `Cc1cccc(C(=O)N2C[C@@H]3[C@H](CC(=O)NC(C)C)[C@@H]3C2)n1.O=C(O)C(F)(F)F`, the “Percent Effect” value amounted to -21.16%.
The same measure for `Cc1cc(C)nc(N2CCC(c3nnc(CN(C)C)n3C3CC3)CC2)n1`: -32.06%; for `CC(C)c1nnc(CN(C)C(c2ccc(F)cc2)c2cccnc2)o1` (stereo not given): 1.551%.
In the case of `Cc1occc1C(=O)NCC(=O)NCCOc1ccc2c(c1)CCC2`, the “Percent Effect” value came out at 29.83%.
For `COc1ccnc(N2CCN(C(=O)Cc3csc(C)n3)CC2)n1`, the “Percent Effect” value is recorded as 124.6%.
As for `Cn1cccc1C(=O)N1C[C@@H]2C[C@@H](c3nnc(C4CC4)o3)O[C@@H]2C1`, the figure is 104.3%.
Consider `O=C(c1cn(Cc2ccc(Cl)cc2)nn1)N1CCCO1`, for which the “Percent Effect” value was determined as -12.44%.
As to `COCCCNC(=O)C(C)n1nc(-c2ccco2)cc(N)c1=O` (stereo not given), the “Percent Effect” value came out at 133.4%.
Regarding `COc1cc(C(=O)N(C)C)ccc1NC(=O)c1ccsc1`, the “Percent Effect” value was -14.53%.
`O=C(NC1CCS(=O)(=O)C1)c1ccccc1SCc1cscn1` (stereo not given): the “Percent Effect” value was -4.386%.
As for `CC1CN(C(=O)CCc2cc(Br)cs2)CCO1` (stereo not given), the figure is -0.4778%; as for `CCN(C(=O)c1nc2c(s1)CCCN2C(C)=O)C(C)C`, 127.1%; as for `COCC(=O)NCCC(=O)N1CCN(S(=O)(=O)c2ccc(Br)cc2)CC1`, 15.42%.
In the case of `COc1ccc(S(=O)(=O)NCc2cccnc2N(C)C)cc1F`, the “Percent Effect” value is -8.756%.
As for `O=C(Cn1cnc2ccccc2c1=O)Nc1cc(C2CC2)n[nH]1`, the figure is 0.387%.
On to `COCCc1noc(CN(C)c2cc(C)ncn2)n1`, for which the “Percent Effect” value amounted to -9.011%.
As for `Cc1occc1C(=O)N1CCC(C(O)c2ccc(F)cc2)CC1` (stereo not given), the “Percent Effect” value is given as -2.674%.
For the molecule `CCOCCCNC(=O)Cc1cccs1`, the “Percent Effect” value is 73.09%.
For the molecule `CC(C)NC(=O)[C@@H]1CN(C)C[C@]12COc1ccc(F)cc1C2=O`, the “Percent Effect” value is on record as 126.3%.
`Cc1n[nH]c(C)c1NC(=O)CN1CCc2c(nc(C3CC3)n2C)C1`: the “Percent Effect” value is 10.04%.
For the molecule `O=C(NCCNc1ncccn1)C1CCN(C(=O)NC2CC2)CC1`, the “Percent Effect” value was determined as 95.19%.
As to `c1ccc(-c2nnn3c2COC(CNCc2ccccn2)C3)cc1` (stereo not given), the “Percent Effect” value is given as -8.365%.
Regarding `C[C@H](c1ccc(F)cc1)n1c(C2CCC2)n[nH]c1=O`, the “Percent Effect” value is 13.77%.
In the case of `COC(=O)C(NC(=O)C(C)C)c1cc(F)ccc1F` (stereo not given), the “Percent Effect” value is given as -7.207%.
Regarding `CNS(=O)(=O)Cc1ccc(CNC(=O)c2ccc(C)[nH]c2=O)cc1`, the “Percent Effect” value is 6.775%.
As for `O=C(O)[C@@H]1CN(C(=O)c2ccc3[nH]nnc3c2)C[C@H]1c1ccccc1`, the “Percent Effect” value is listed as 101.1%.
As for `O=S(=O)(CC1CCCN1S(=O)(=O)C1CC1)c1ccccc1` (stereo not given), the figure is 115.6%; as for `CS(=O)(=O)N1CC[C@H]2O[C@@H](C(=O)NCc3ccco3)CC[C@H]21`, -0.8352%.
For `CC(C)[C@@H]1CN(Cc2ccccc2C#N)C[C@H]1C(=O)O`, the “Percent Effect” value is given as -3.453%.
On to `Cc1ncsc1C(=O)N1CCC(c2ccc3c(NC(C)C)n[nH]c3n2)C1` (stereo not given), for which the “Percent Effect” value is recorded as 170.9%.
Consider `Cc1ccc(C)c(NC(=O)N(C)Cc2cnn(C)c2)c1`, for which the “Percent Effect” value was 5.925%.
Consider `Cn1ccnc1-c1nc(NC2CCCC2)ncc1-c1cccc(F)c1`, for which the “Percent Effect” value is given as 77.55%.
As to `Cc1ccc(NC(=O)CC2Cn3ncnc3NC2=O)cc1C` (stereo not given), the “Percent Effect” value was found to be 101.1%.
On to `c1cnc2nc(N3CCCC3c3nnc4n3CCCCC4)ccc2n1` (stereo not given), for which the “Percent Effect” value was determined as 123.3%.
As for `COc1cnc(N2CCN(C)CC2)nc1-c1ccnn1C`, the figure is -15.65%; as for `Cc1ccc(N2N=C(C(=O)O)S(=O)(=O)c3cccnc32)cc1`, 88.09%; as for `CS(=O)(=O)NCCNC(=O)C1(c2ccc(F)cc2)CC1`, 10.89%.

For the origin of these results see ChEMBL document CHEMBL3988442, “University of Dundee, Small-Polar-MMV Screening Library” (2021).
